Screening results as filed in PubChem.
Hits are enriched below; roughly 28% of the tested compounds scored in any of these assays.
CYP2C19 inh – blockers of cytochrome P450 2C19 activity – biochemical, luminescence, ADME assay, primary screen. CYP2C19 Supersomes, luciferin-H EGE luminescence, 30 min. inhibition, % at 5 µM. hit rate 21% among 96,000. AID 778, 2007;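 active = CYP2C19 inhibition above a set limit at 5 µM in the primary screen, cut at about 50% in these data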
hDAT+cocaine – changed hDAT dopamine uptake under cocaine IC80, either direction, primary screen, cocaine antagonist project, cell-based, LLC-PK1 hDAT, [14C]-dopamine uptake, MLSMR. Sodium-dependent dopamine transporter (Homo sapiens), Q01959. LLC-PK1 hDAT cells, [14C]-dopamine uptake with cocaine IC80; actives deviate in either direction. B-score at 10 µM. hit rate 1.3% among 110,000;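 active = Z score or B-score, a plate-position-corrected score, falls beyond the plate's 99.7% confidence bounds, in either direction; inactive = both scores lie inside the 99.7% bounds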
D1 allo mod – D1 CRE-luciferase signal change, two-sided – cell-based, HEK293 D1, dopamine EC30, D1 allosteric modulator project, primary screen. D(1A) dopamine receptor (Homo sapiens), P21728. dopamine EC30 potentiation; actives deviate in either direction. B-score at 10 µM. hit rate 5.9% among 58,000;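 active = luminescence count or its row- and column-corrected plate score outside the 99.7% band of the plate's sample wells, on either side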
CYP2C9 inhib – blockers of cytochrome P450 2C9 activity – biochemical, luminescence, ADME assay, primary screen | CYP2C9 Supersomes, luciferin-H conversion | inhibition, % at 5 µM | P11712 | hit rate 20% among 96,000 | AID 777, 2007;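 active = blocking of liver enzyme CYP2C9 beyond about 50% at 5 µM, limit read from the data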
Target sequence (P11712 whole entry, looked up): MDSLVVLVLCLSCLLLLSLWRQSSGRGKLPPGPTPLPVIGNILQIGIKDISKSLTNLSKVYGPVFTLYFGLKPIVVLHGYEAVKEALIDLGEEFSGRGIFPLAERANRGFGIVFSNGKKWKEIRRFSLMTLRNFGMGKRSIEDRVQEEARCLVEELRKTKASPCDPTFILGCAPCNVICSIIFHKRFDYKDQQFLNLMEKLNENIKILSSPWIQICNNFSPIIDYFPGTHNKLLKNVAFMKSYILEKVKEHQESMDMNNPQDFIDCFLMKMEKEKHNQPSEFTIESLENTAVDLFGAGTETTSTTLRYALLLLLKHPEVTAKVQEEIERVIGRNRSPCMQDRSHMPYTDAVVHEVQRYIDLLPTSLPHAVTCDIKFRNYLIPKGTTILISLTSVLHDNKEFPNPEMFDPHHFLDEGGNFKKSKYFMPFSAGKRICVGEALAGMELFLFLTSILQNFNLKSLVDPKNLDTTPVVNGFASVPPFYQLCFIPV
CYP2C19 activ – human CYP2C19 activators, primary screen, biochemical, luminescence | recombinant CYP2C19, luciferin-H EGE luminescence; active compounds read high; 0 = fully inhibited enzyme, 1 = untreated enzyme | Cytochrome P450 2C19 (Homo sapiens), P33261 | activation factor at 5 µM | AID 1025, 2008 | 96,000 tested, under 10 active;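 active = activation factor of at least 2 at 5 µM in the primary screen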
CYP2C9 act – human CYP2C9 activators, primary screen, biochemical, luminescence. recombinant CYP2C9, luciferin-H conversion; active compounds read high; factor 1 = untreated enzyme, 0 = blocked. hit rate 1.4% among 96,000. AID 1024, 2008. activation factor at 5 µM. Cytochrome P450 2C9 (Homo sapiens), P11712;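 active = activation factor of 2 or more for CYP2C9 at a 5 µM dose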
Hits are given with their value; 0 = inactive; - = no result shown.

SMILES	CYP2C19 inh	hDAT+cocaine	D1 allo mod	CYP2C9 inhib	CYP2C19 activ	CYP2C9 act
COc1cc(CNCc2ccccn2)ccc1OCc1c(Cl)cccc1Cl	69	0	-	0	0	0
CC(C)(C)CN1C(=O)C(=O)NC[C@@H]1Cc1ccc(O)cc1	-	0	-	-	-	-
CCOC(=O)C1=C(C)n2c(s/c(=C/c3cccc([N+](=O)[O-])c3)c2=O)=NC1c1ccc(O)c(OC)c1 (stereo not given)	55	0	-	67	0	0
CCCCC1=CC2=C(c3ccco3)C(=O)C(C)(OC(=O)c3ccc(OC)cc3)C(=O)C2=CN1CCN1CCOCC1 (stereo not given)	-	0	-	-	-	-
O=C(CCC(=O)N(CC(=O)NC1CCCC1)C1CCCC1)Nc1ccccn1	0	0	0	0	0	0
Cc1cc(C)c(S(=O)(=O)NCc2cn3c(C)csc3n2)c(C)c1	51	0	-	0	0	0
CCN(CC)C(=O)CSc1ccccc1N	0	0	0	0	0	0
CCn1c(-c2ccc3ncccc3c2)n[nH]c1=S	0	3.1	-	0	0	0
COc1ccc(Cc2nc(C(=O)Nc3ccc(F)cc3)cs2)cc1	88.6	0	-	86.7	0	0
CCCCCn1c(Sc2ccccc2)nc2c1c(=O)[nH]c(=O)n2C	0	0	-	0	0	0
COc1ccccc1-c1cc(C(=O)Nc2c(F)cc(F)cc2Br)no1	0	0	0	0	0	0
CCOCCCNC(=O)c1cn(C)c2ccc(S(=O)(=O)N(C)C3CCCCC3)cc2c1=O	0	-	0	0	0	0
CCc1ccccc1NC(=O)N1C2CCCC1CC(NC(C)=O)C2 (stereo not given)	0	0	0	0	0	0
c1ccc(-n2c(Sc3cnccn3)nnc2-c2cccs2)cc1	71	0	0	0	0	0
CCn1c(=O)cc(SCC(=O)N(C)Cc2ccccc2)c2ccccc21	55.5	0	-	0	0	2
Cn1cc(C(=O)Nc2ccc(F)c(F)c2)cn1	0	0	-	0	0	0
C=CCNC(=O)c1onc(CSc2ccc(F)c(F)c2)c1C(=O)O	0	0	-	77.0	0	0
CC(C)n1c(N2CCN(CC(=O)Nc3ccc4c(c3)OCCO4)CC2)nc2ccccc21	58.5	0	0	0	0	0
Cc1ccc(-c2nc(NC(=O)c3nn(C)cc3[N+](=O)[O-])sc2C)cc1C	0	-	-	53.6	0	0
Cc1onc(-c2ccccc2Cl)c1C(=O)N1CCCCC1C(=O)O (stereo not given)	0	0	0	0	0	0
O=C(O)c1cc2c(s1)-c1ccccc1OC2	0	0	-	0	0	0
O=C(NCc1cccnc1)C1CCCN(S(=O)(=O)c2ccc(Br)cc2)C1 (stereo not given)	63.0	0	0	0	0	0
O=C(c1oc2ccccc2c1CSCc1ccccc1)N1CCN(c2ncccn2)CC1	62	0	0	80	0	0
CCOC(=O)C1=C(C)N(C)C(=O)NC1c1c(C)nn(-c2ccc(C)cc2)c1Cl (stereo not given)	83	0	-	74	0	0
COC(=O)c1ccc(CC(=O)c2c(C)cc(O)cc2O)o1	93	0	0	60	0	0
SMILES	CYP2C19 inh	hDAT+cocaine	D1 allo mod	CYP2C9 inhib	CYP2C19 activ	CYP2C9 act
COC(=O)c1ccc(Cn2cnc3c(cnn3-c3ccc(F)cc3)c2=O)o1	0	0	-	50	0	0
CCCOc1ccc2[nH]cc(C(=O)O)c(=O)c2c1	0	0	0	0	0	0
Cc1ccc(C)c(-c2nc3cc(N)ccc3o2)c1	0	0	0	0	0	0
CC(C)(C)c1nn(-c2ccccc2)c2[nH]c(=O)c(CNCc3ccco3)cc12	0	0	0	62	0	0
CNC(=O)/C(C#N)=C/c1ccc(-c2ccc(OC)cc2[N+](=O)[O-])o1	0	0	-	0	0	0
O=C(C1CC1)N(Cc1ccco1)c1nc(-c2ccccc2)cs1	0	0	0	0	0	0
CCc1ccc2[nH]c(=O)c(C(c3nnnn3CCOC)N3CCN(c4ccccc4)CC3)cc2c1 (stereo not given)	0	0	0	68.7	0	0
CC(=O)Nc1nnc(-c2ccc3c(c2)CCCC3)o1	0	0	0	0	0	0
Cc1nn(-c2ccccc2)c(-c2ccccc2)c1C(=O)O	0	0	0	0	0	0
Cc1ccc(-n2c(=O)[nH]cc(C(=O)Nc3ccc4c(c3)OCO4)c2=O)cc1C	0	0	0	0	0	0
